# According to PubChem BioAssay (EPA / NIEHS):
# Values joined by “and” are separate entries in the source; they are usually repeats but may differ in a detail not shown here. Equal values may be shown once. Records with an inconclusive call do not appear. Active and inactive are the calls of the source. How the source made its calls, unless noted: active means hit-call score of the fitted dose curve at least 0.9, where 1 is the maximum; inactive means score below 0.9.
# Columns and labels:
# [1] = test system: DIO1 (gene 1733); test: CCTE_GLTED_hDIO1: CCTE's human Deiodinase 1 (DIO1) Inhibition Assay, Great Lakes Toxicology and Ecology Division (GLTED) Lab (AID 2283987; active means hit-call score of the fitted dose curve at least 0.9, where 1 is the maximum;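 further: isolated human DIO1 enzyme in a cell-free setup rather than cells; enzyme activity read as free iodide liberated from substrate via Sandell-Kolthoff colorimetry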)
# Summary of the method: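 Cell-free hDIO1 assay, triplicate plates. Absorbance of the Sandell-Kolthoff reaction reports enzyme-liberated iodide; iodinated chemicals or nitrite, iron and thiocyanate may interfere.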
# [2] = CCTE_Simmons_MITO_basal_resp_rate: CCTE's HepG2 Seahorse XF Respirometric Screening Assay at Basal Respiratory State, Simmons Lab (AID 2284001); conditions: actives raise or lower the signal
# Summary of the method: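 Basal-phase OCR of HepG2 cells on a Seahorse XF96, analysed by bidirectional fit relative to DMSO vehicle; chemicals at 7 concentrations, 125 nM–100 uM final; three biological replicates; fenpyroximate and 2,4-dinitrophenol positive controls.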
# [3] = CCTE_Simmons_MITO_max_resp_rate: CCTE's HepG2 Seahorse XF Respirometric Screening Assay at Maximal Respiratory State [uncoupled], Simmons Lab (AID 2284002); conditions: actives raise or lower the signal
# Summary of the method: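 Maximal respiration in HepG2 cells is recorded as OCR by Seahorse XF following FCCP injection. Compounds span 125 nM–100 uM final; activity is called in either direction against DMSO.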
# [4] = CCTE_Simmons_MITO_inhib_resp_rate: CCTE's HepG2 Seahorse XF Respirometric Screening Assay at Inhibited Respiratory State [full ETC block], Simmons Lab (AID 2284006); conditions: actives raise or lower the signal
# Summary of the method: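 This endpoint is the respiration rate remaining after rotenone/antimycin A block, in HepG2 cells on a Seahorse XF96. Chemicals spanned 125 nM–100 uM final, in three biological replicates. OCR was read every 6 minutes for 72 minutes and compared with DMSO vehicle.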
# [5] = CCTE_Simmons_MITO_viability: CellTiter-Glo Viability Assessment for CCTE's HepG2 Seahorse XF Respirometric Screening Assay [post-hoc], Simmons Lab (AID 2284007; active means hit-call score of the fitted dose curve at least 0.9, where 1 is the maximum;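 on AC50: cells exposed to chemical for 90 min before the ATP read; actives lower ATP signal relative to DMSO baseline meaning reduced viability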)
# Summary of the method: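 Luciferase-coupled ATP read-out after the Seahorse run: HepG2 cells treated 90 minutes with test chemical, 7-point series of 125 nM–100 uM final, in triplicate biological runs. Vehicle DMSO; dichlone as positive control over 8 concentrations.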
# [6] = CCTE_Shafer_MEA_acute_spike_number: CCTE's Neural Acute Assay for Total Number of Spikes, Shafer Lab (AID 2284008);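 on AC50: curve fitted for decrease in spike count so AC50 reflects inhibitors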
# Summary of the method: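 Cortical neurons from rat, matured to DIV 13 or 15 on microelectrode arrays, are recorded at 37 C before and during 40-min exposure to 0.03-40 uM compound. Wells need >/= 10 active electrodes.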
# [7] = molecular target: Nucleoli Translocation, AR (gene 367) (UniProt P10275); test: UPITT_HCI_U2OS_AR_TIF2_Nucleoli_Antagonist: University of Pittsburgh U2OS Androgen Receptor-Transcriptional Intermediary Factor 2 (AR-TIF2) Antagonism High Content Imaging Assay for Nucleoli Translocation (AID 2283997; active means hit-call score of the fitted dose curve at least 0.9, where 1 is the maximum)
# Summary of the method: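 Compounds are added at 20 uM final concentration in 0.2% DMSO to U2OS cells carrying AR-RFP and TIF2-GFP fusions. Nucleolar AR-RFP fluorescence is then quantified by automated imaging. Antagonism is fitted positively against DHT baseline.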
# [8] = molecular target: Nucleoli Translocation, AR (gene 367) (UniProt P10275); test: UPITT_HCI_U2OS_AR_TIF2_Nucleoli_Agonist: University of Pittsburgh U2OS Androgen Receptor-Transcriptional Intermediary Factor 2 (AR-TIF2) Agonism High Content Imaging Assay for Nucleoli Translocation (AID 2283998; active means hit-call score of the fitted dose curve at least 0.9, where 1 is the maximum)
# Summary of the method: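 Red-tagged human androgen receptor co-expressed with GFP-tagged TIF2 serves as the binding reporter. Primary testing used 20 uM final (0.2% DMSO); follow-up dose response covered 0.195 to 50 uM final (0.5% DMSO).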
# [9] = molecular target: Ratio of Nucleoli Translocation and Cytoplasm, AR (gene 367) (UniProt P10275); test: UPITT_HCI_U2OS_AR_TIF2_Nucleoli_Cytoplasm_Ratio_Antagonist: University of Pittsburgh U2OS Androgen Receptor-Transcriptional Intermediary Factor 2 (AR-TIF2) Antagonism High Content Imaging Assay for Ratio of Nucleoli Translocation and Cytoplasm (AID 2283999; active means hit-call score of the fitted dose curve at least 0.9, where 1 is the maximum;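 further: antagonists lower the DHT-driven ratio of nucleolar to cytoplasmic red signal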)
# Summary of the method: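 High-content imaging of red fluorescence ratio, nucleoli versus cytoplasm, in U2OS expressing AR-RFP and TIF2-GFP, fitted relative to DHT. Compounds tested once at 20 uM final, then 0.195 to 50 uM final in serial dilution.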
# [10] = molecular target: Ratio of Nucleoli Translocation and Cytoplasm, AR (gene 367) (UniProt P10275); test: UPITT_HCI_U2OS_AR_TIF2_Nucleoli_Cytoplasm_Ratio_Agonist: University of Pittsburgh U2OS Androgen Receptor-Transcriptional Intermediary Factor 2 (AR-TIF2) Agonism High Content Imaging Assay for Ratio of Nucleoli Translocation and Cytoplasm (AID 2284000; active means hit-call score of the fitted dose curve at least 0.9, where 1 is the maximum;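 further: hits raise the red nucleolar to cytoplasm ratio above vehicle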)
# Summary of the method: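 Human osteosarcoma U2OS line, AR-RFP plus TIF2-GFP; compounds 0.195–50 uM final, 0.5% DMSO. Readout: nucleolar/cytoplasmic RFP ratio by HCI, positive direction vs DMSO baseline.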
# Nucleoli Translocation, AR (gene 367), sequence (P10275 whole entry, looked up, the tested form may be a part): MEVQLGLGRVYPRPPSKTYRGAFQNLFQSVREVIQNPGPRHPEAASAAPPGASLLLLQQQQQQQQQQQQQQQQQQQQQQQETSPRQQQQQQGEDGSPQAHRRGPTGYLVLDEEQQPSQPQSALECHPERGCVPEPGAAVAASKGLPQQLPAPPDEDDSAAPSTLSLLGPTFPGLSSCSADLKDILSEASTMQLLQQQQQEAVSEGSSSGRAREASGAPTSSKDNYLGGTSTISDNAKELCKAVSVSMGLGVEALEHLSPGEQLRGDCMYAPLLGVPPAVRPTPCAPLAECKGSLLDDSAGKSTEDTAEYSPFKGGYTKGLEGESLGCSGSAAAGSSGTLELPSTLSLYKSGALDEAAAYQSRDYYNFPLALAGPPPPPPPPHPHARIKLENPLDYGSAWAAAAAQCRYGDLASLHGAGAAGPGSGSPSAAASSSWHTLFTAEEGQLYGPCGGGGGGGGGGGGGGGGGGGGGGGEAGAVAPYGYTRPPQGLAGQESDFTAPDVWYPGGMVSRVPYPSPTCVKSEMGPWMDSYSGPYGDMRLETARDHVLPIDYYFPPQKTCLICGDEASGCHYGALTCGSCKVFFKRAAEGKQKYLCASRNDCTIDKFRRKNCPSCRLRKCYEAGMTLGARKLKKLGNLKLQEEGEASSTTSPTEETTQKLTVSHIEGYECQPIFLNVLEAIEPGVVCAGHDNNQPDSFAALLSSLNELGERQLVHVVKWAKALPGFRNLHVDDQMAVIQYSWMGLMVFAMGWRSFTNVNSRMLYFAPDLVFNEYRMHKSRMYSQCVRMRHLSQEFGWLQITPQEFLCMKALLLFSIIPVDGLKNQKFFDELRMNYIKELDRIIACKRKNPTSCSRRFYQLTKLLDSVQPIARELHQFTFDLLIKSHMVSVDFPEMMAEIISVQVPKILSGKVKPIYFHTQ
# Ratio of Nucleoli Translocation and Cytoplasm, AR (gene 367), sequence (P10275 whole entry, looked up): as the sequence (P10275 whole entry, looked up, the tested form may be a part) above
smiles,measurement,setting,value
CCc1cccc(C)c1N(C(=O)CCl)C(C)COC (stereo not drawn),AC50,[1],64.2 µM (active)
same,AC50,[2],23.7 µM (active)
same,AC50,[3],39.7 µM (active)
same,outcome,[4],inactive
same,outcome,[5],inactive
same,AC50,[6],27 µM (active)
CCCSP(=O)(OCC)SCCC,outcome,[7],inactive
same,outcome,[8],inactive
same,outcome,[9],inactive
same,outcome,[10],inactive
same,AC50,[2],32.8 µM (active)
same,AC50,[3],38.1 µM (active)
same,outcome,[4],inactive
same,outcome,[5],inactive
COc1ccc(C(=CC(=O)N2CCOCC2)c2ccc(Cl)cc2)cc1OC,AC50,[7],3.21 µM (active)
same,outcome,[8],inactive
same,AC50,[9],2.52 µM (active)
same,outcome,[10],inactive
N#CSCSC#N,AC50,[7],16.5 µM (active)
same,outcome,[8],inactive
same,AC50,[9],12.7 µM (active)
same,AC50,[2],32.6 µM (active)
same,AC50,[3],50 µM (active)
same,outcome,[4],inactive
same,AC50,[5],67.6 µM (active)
same,outcome,[6],inactive
CCOP(=O)(NC(C)C)Oc1ccc(SC)c(C)c1 (stereo not drawn),outcome,[7],inactive
same,outcome,[8],inactive
same,outcome,[9],inactive
same,outcome,[10],inactive
same,outcome,[2],inactive
same,outcome,[4],inactive
same,outcome,[5],inactive
same,AC50,[6],10.2 µM (active)
C[N+]1(C)CCCCC1,outcome,[7],inactive
same,outcome,[8],inactive
same,outcome,[9],inactive
same,outcome,[10],inactive
same,outcome,[6],inactive
CC(C)=CC1C(C(=O)OCN2C(=O)C3=C(CCCC3)C2=O)C1(C)C (stereo not drawn),outcome,[7],inactive
same,outcome,[8],inactive
same,outcome,[9],inactive
same,AC50,[2],42.5 µM (active)
same,AC50,[3],39.9 µM (active)
same,outcome,[4],inactive
same,outcome,[5],inactive
same,outcome,[6],inactive
COP(=O)(OC)SCn1c(=O)oc2cc(Cl)cnc21,outcome,[7],inactive
same,outcome,[8],inactive
same,outcome,[9],inactive
same,outcome,[10],inactive
CN(C)NC(=O)CCC(=O)O,outcome,[6],inactive
CCCCOC(=O)[C@@H](C)Oc1ccc(Oc2ccc(C#N)cc2F)cc1,outcome,[2],inactive
same,outcome,[3],inactive
same,outcome,[4],inactive
same,outcome,[5],inactive
COc1cc(OC)nc(Sc2cccc(Cl)c2C(=O)O)n1,outcome,[6],inactive
COP(=O)(NC(C)=O)SC (stereo not drawn),outcome,[6],inactive
CCOP(=S)(Oc1cnc(C(C)(C)C)nc1)OC(C)C (stereo not drawn),AC50,[2],59.3 µM (active)
same,AC50,[3],50 µM (active)
same,outcome,[4],inactive
same,outcome,[5],inactive
same,AC50,[6],15.6 µM (active)
COP(=O)(OC)C(O)C(Cl)(Cl)Cl (stereo not drawn),outcome,[6],inactive
CCOC(=O)COc1cc(-c2nn(C)c(OC(F)F)c2Cl)c(F)cc1Cl,outcome,[7],inactive
same,outcome,[8],inactive
same,outcome,[10],inactive
CC(=NC#N)N(C)Cc1ccc(Cl)nc1,outcome,[6],inactive
FC(F)C(F)(F)OCC(Cn1cncn1)c1ccc(Cl)cc1Cl (stereo not drawn),AC50,[2],12.8 µM (active)
same,AC50,[3],22.5 µM (active)
same,outcome,[4],inactive
same,AC50,[5],16.9 µM (active)
same,AC50,[6],5.94 µM (active)
O=c1ccc(=O)[nH][nH]1,outcome,[7],inactive
same,outcome,[8],inactive
same,outcome,[10],inactive
C#CCC1=C(C)C(OC(=O)C2C(C=C(C)C)C2(C)C)CC1=O (stereo not drawn),AC50,[2],34.9 µM (active)
same,AC50,[3],33.7 µM (active)
same,outcome,[4],inactive
same,outcome,[5],inactive
same,AC50,[6],27.4 µM (active)
CCC(CC)Nc1c([N+](=O)[O-])cc(C)c(C)c1[N+](=O)[O-],AC50,[2],24.8 µM (active)
same,AC50,[3],29.8 µM (active)
same,outcome,[4],inactive
same,outcome,[5],inactive
CC(C)[C@H](C(=O)O[C@H](C#N)c1cccc(Oc2ccccc2)c1)c1ccc(Cl)cc1,outcome,[6],inactive
CCCSP(=O)(OCC)Oc1ccc(Br)cc1Cl (stereo not drawn),outcome,[2],inactive
same,outcome,[4],inactive
Cc1ccn2nc(S(=O)(=O)Nc3c(F)cccc3F)nc2n1,outcome,[6],inactive
CCOP(=S)(OCC)Oc1ccc2c(C)c(Cl)c(=O)oc2c1,AC50,[6],1.85 µM (active)
CCc1cnc(C2=NC(C)(C(C)C)C(=O)N2)c(C(=O)O)c1 (stereo not drawn),outcome,[6],inactive
CCOP(=S)(OCC)SCCSCC,outcome,[2],inactive
same,outcome,[3],inactive
same,outcome,[4],inactive
same,outcome,[6],inactive
CC1=NNC(=O)N(/N=C/c2cccnc2)C1,outcome,[6],inactive
CC1(C(=O)Nc2ccc(O)c(Cl)c2Cl)CCCCC1,AC50,[2],29.8 µM (active)
same,AC50,[3],31.4 µM (active)
same,outcome,[4],inactive
same,outcome,[5],inactive
CN1COCN(Cc2cnc(Cl)s2)C1=N[N+](=O)[O-],outcome,[6],inactive
C[Si](Cn1cncn1)(c1ccc(F)cc1)c1ccc(F)cc1,AC50,[2],13.9 µM (active)
same,AC50,[3],16.2 µM (active)
same,outcome,[4],inactive
same,AC50,[5],10.3 µM (active)
same,AC50,[6],4.69 µM (active)
O=C(O)c1cc(Oc2ccc(C(F)(F)F)cc2Cl)ccc1[N+](=O)[O-],AC50,[3],32.9 µM (active)
same,outcome,[4],inactive
same,outcome,[5],inactive
same,outcome,[6],inactive
CC(C)N(C(=O)SCC(Cl)=C(Cl)Cl)C(C)C,outcome,[2],inactive
same,outcome,[3],inactive
same,outcome,[4],inactive
same,outcome,[5],inactive
same,AC50,[6],8.85 µM (active) and 5.81 µM (active)
CC(COc1ccc(Oc2ccccc2)cc1)Oc1ccccn1 (stereo not drawn),outcome,[7],inactive
same,outcome,[9],inactive
same,outcome,[2],inactive
same,outcome,[3],inactive
same,outcome,[4],inactive
same,AC50,[6],20 µM (active)
CCC(=O)Nc1ccc(Cl)c(Cl)c1,AC50,[7],14.3 µM (active)
same,outcome,[9],inactive
same,outcome,[10],inactive
same,AC50,[2],41.1 µM (active)
same,AC50,[3],27.3 µM (active)
same,outcome,[4],inactive
same,outcome,[5],inactive
